PubChem BioAssay (NCI)
Values joined by “and” are separate entries in the source; they are usually repeats but may differ in a detail not shown here. Equal entries are not always repeated. Compounds without any hit were thinned out: in the full panel of roughly 83,000, 20% have a hit.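 How to read the values: 0–100, growth inhibition (40 = 60% inhibited); 0, no net growth; -100 to 0, cell death (-40 = 40% of starting cells died; -100 = all dead).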 Active and inactive are the calls of the source. Rule for the calls: active = growth percent below 10; inactive = the rest. Where a SMILES comes first, the peptide text is derived from it. [ ]: non-standard residue; d: D form. ξ: configuration not given here. ξV = CC(C)C(N)C(=O)O

The compounds below were run on K-562 leukemia (assay: NCI-60 one-dose screen, 48 h (100 = growth as untreated, 0 = no growth, -100 = all killed)). Conditions: 10 µM.

| Compound | growth |
| --- | --- |
| NNc1ccc2ccccc2c1 | 86% (inactive) and 115% (inactive) |
| NC1=C(Cl)C(=O)c2ccccc2C1=O | 57% (inactive) |
| Nc1ccc2cc3ccc(N)cc3nc2c1 | 9.74% (active) |
| CO[C@H](C(=O)[C@@H](O)[C@@H](C)O)[C@@H]1Cc2cc3cc(OC4CC(OC5CC(O)C(O)C(C)O5)C(O)C(C)O4)c(C)c(O)c3c(O)c2C(=O)[C@H]1OC1CC(OC2CC(OC3CC(C)(O)C(O)C(C)O3)C(O)C(C)O2)C(O)C(C)O1 (stereo partly specified) | 6.76% (active) |
| CCC(C)(C)c1cc(O)c(C(C)(C)CC)cc1O | 39.8% (inactive) |
| Cc1cc(NS(=O)(=O)c2ccc(N=Nc3cc(N=Nc4ccc(S(=O)(=O)Nc5cc(C)nc(C)n5)cc4)c4c(NC(=O)C(Cl)Cl)cccc4c3OC(=O)C(Cl)Cl)cc2)nc(C)n1 (tested in a mixture with another compound) | 108% (inactive) and 117% (inactive) |
| O=C(Nc1ccc(C(=O)O)c(O)c1)c1ccccc1 | 101% (inactive) and 102% (inactive) |
| CC(=O)Nc1cc(C)ccc1C | 102% (inactive) |
| CCCCCCCCCCCCCCCCCCOCC(COP(=O)([O-])OCC[N+](C)(C)C)OC (stereo unspecified) | 104% (inactive) |
| CCCC1CCC(=C2C(=O)CCC2=O)O1 (stereo unspecified) | 145% (inactive) and 121% (inactive) |
| COC(=O)C1C(O)C(C)C(O)C(C)C=C(C)C2=C3C(=C(C)C(=O)c4c(O)c(c(C)c(OC(C)=O)c43)NC(=O)C(C)=C/C=C\C(C)C(O)C(C)C1O)OCO2 (stereo unspecified) | 127% (inactive) |
| CCCCCCCCCCSC(=N)N | 11.1% (inactive) |
| CS(=O)(=O)OC1CC(n2ccc(=O)[nH]c2=O)OC1COC(c1ccccc1)(c1ccccc1)c1ccccc1 (stereo unspecified) | 98.5% (inactive) |
| Clc1cc(Cl)c(Cl)nn1 | 106% (inactive) |
| OCC(O)C(O)C(O)C(/C=N/Nc1ccccc1)=N/Nc1ccccc1 (stereo unspecified) | 67.1% (inactive) |
| CSC1SCC2C(=O)N(C)C(C(C)C)C(=O)OCC(NC(=O)c3cnc4ccccc4n3)C(=O)NC(C)C(=O)N(C)C1C(=O)N(C)C(C(C)C)C(=O)OCC(NC(=O)c1cnc3ccccc3n1)C(=O)NC(C)C(=O)N2C (stereo unspecified) | -61.8% (active) |
| COc1cccc2c1C(=O)c1c(O)c3c(c(O)c1C2=O)C[C@@](O)(C(C)=O)C[C@@H]3OC1CC(N)C(O)C(C)O1 (stereo partly specified) | -49.5% (active) |
| CCCCCCCCCCCC[N+](C)(C)Cc1ccccc1 | -5.13% (active) |
| CC(=O)OCC(OC(C)=O)C(OC(C)=O)C(OC(C)=O)C(OC(C)=O)C(/C=N/Nc1ccccc1)=N/Nc1ccccc1 (stereo unspecified) | 22.4% (inactive) |
| Clc1ccc(/C=C/c2ccccn2)c(Cl)c1 | 93.6% (inactive) |
| CC(C)(C)CC(C)(C)c1ccc(OCCO)cc1 | 93.4% (inactive) |
| COc1cccc2c1C(=O)c1c(O)c3c(c(O)c1C2=O)C[C@@](O)(C(=O)CO)C[C@@H]3OC1CC(N)C(O)C(C)O1 (stereo partly specified) | 2.13% (active) |
| CCCCCCCCCCCCSC(=NC)NC | 3.08% (active) and 2.7% (active) |
| O=C1NC(=O)c2cc([N+](=O)[O-])ccc21 | 119% (inactive) |
| O=C(/C=C/c1ccccn1)c1ccccc1 | 14% (inactive) |
| O=c1ccn(C2CC(O)C(COC(c3ccccc3)(c3ccccc3)c3ccccc3)O2)c(=O)[nH]1 (stereo unspecified) | 79.1% (inactive) |
| CC(C)C(NC(=O)CN)C(=O)O (stereo unspecified) (H-Gly-[ξV]-OH) | 92.9% (inactive) and 104% (inactive) |
| CCN(CC)c1ccc(NC(C(=O)c2ccccc2)c2ccccc2)cc1 (stereo unspecified) | 10.4% (inactive) |

These compounds were tested on MALME-3M melanoma in the same assay as above. Conditions: 10 µM.

| Compound | growth |
| --- | --- |
| NNc1ccc2ccccc2c1 | 90.1% (inactive) and 96.8% (inactive) |
| NC1=C(Cl)C(=O)c2ccccc2C1=O | -26.3% (active) |
| Nc1ccc2cc3ccc(N)cc3nc2c1 | 107% (inactive) and -50.9% (active) |
| CO[C@H](C(=O)[C@@H](O)[C@@H](C)O)[C@@H]1Cc2cc3cc(OC4CC(OC5CC(O)C(O)C(C)O5)C(O)C(C)O4)c(C)c(O)c3c(O)c2C(=O)[C@H]1OC1CC(OC2CC(OC3CC(C)(O)C(O)C(C)O3)C(O)C(C)O2)C(O)C(C)O1 (stereo partly specified) | -54.6% (active) |
| CCC(C)(C)c1cc(O)c(C(C)(C)CC)cc1O | 102% (inactive) |
| Cc1cc(NS(=O)(=O)c2ccc(N=Nc3cc(N=Nc4ccc(S(=O)(=O)Nc5cc(C)nc(C)n5)cc4)c4c(NC(=O)C(Cl)Cl)cccc4c3OC(=O)C(Cl)Cl)cc2)nc(C)n1 (tested in a mixture with another compound) | 101% (inactive) and 94% (inactive) |
| O=C(Nc1ccc(C(=O)O)c(O)c1)c1ccccc1 | 88.5% (inactive) and 92.3% (inactive) |
| CC(=O)Nc1cc(C)ccc1C | 92.9% (inactive) |
| CCCCCCCCCCCCCCCCCCOCC(COP(=O)([O-])OCC[N+](C)(C)C)OC (stereo unspecified) | 80.7% (inactive) |
| CCCC1CCC(=C2C(=O)CCC2=O)O1 (stereo unspecified) | 103% (inactive) and 101% (inactive) |
| COC(=O)C1C(O)C(C)C(O)C(C)C=C(C)C2=C3C(=C(C)C(=O)c4c(O)c(c(C)c(OC(C)=O)c43)NC(=O)C(C)=C/C=C\C(C)C(O)C(C)C1O)OCO2 (stereo unspecified) | 126% (inactive) |
| CCCCCCCCCCSC(=N)N | 81.3% (inactive) |
| CS(=O)(=O)OC1CC(n2ccc(=O)[nH]c2=O)OC1COC(c1ccccc1)(c1ccccc1)c1ccccc1 (stereo unspecified) | 91.9% (inactive) |
| Clc1cc(Cl)c(Cl)nn1 | 109% (inactive) |
| OCC(O)C(O)C(O)C(/C=N/Nc1ccccc1)=N/Nc1ccccc1 (stereo unspecified) | 101% (inactive) |
| CSC1SCC2C(=O)N(C)C(C(C)C)C(=O)OCC(NC(=O)c3cnc4ccccc4n3)C(=O)NC(C)C(=O)N(C)C1C(=O)N(C)C(C(C)C)C(=O)OCC(NC(=O)c1cnc3ccccc3n1)C(=O)NC(C)C(=O)N2C (stereo unspecified) | -23.1% (active) |
| COc1cccc2c1C(=O)c1c(O)c3c(c(O)c1C2=O)C[C@@](O)(C(C)=O)C[C@@H]3OC1CC(N)C(O)C(C)O1 (stereo partly specified) | -77.1% (active) |
| CCCCCCCCCCCC[N+](C)(C)Cc1ccccc1 | -19.2% (active) |
| CC(=O)OCC(OC(C)=O)C(OC(C)=O)C(OC(C)=O)C(OC(C)=O)C(/C=N/Nc1ccccc1)=N/Nc1ccccc1 (stereo unspecified) | 84.5% (inactive) |
| Clc1ccc(/C=C/c2ccccn2)c(Cl)c1 | 102% (inactive) |
| CC(C)(C)CC(C)(C)c1ccc(OCCO)cc1 | 158% (inactive) |
| COc1cccc2c1C(=O)c1c(O)c3c(c(O)c1C2=O)C[C@@](O)(C(=O)CO)C[C@@H]3OC1CC(N)C(O)C(C)O1 (stereo partly specified) | -80.1% (active) |
| CCCCCCCCCCCCSC(=NC)NC | 40% (inactive) and 72.8% (inactive) |
| O=C1NC(=O)c2cc([N+](=O)[O-])ccc21 | 106% (inactive) |
| O=C(/C=C/c1ccccn1)c1ccccc1 | 91% (inactive) |
| O=c1ccn(C2CC(O)C(COC(c3ccccc3)(c3ccccc3)c3ccccc3)O2)c(=O)[nH]1 (stereo unspecified) | 94.4% (inactive) |
| CC(C)C(NC(=O)CN)C(=O)O (stereo unspecified) (H-Gly-[ξV]-OH) | 101% (inactive) and 99.8% (inactive) |
| CCN(CC)c1ccc(NC(C(=O)c2ccccc2)c2ccccc2)cc1 (stereo unspecified) | 28.7% (inactive) |
